Compound activity from PubChem BioAssay.
SUMO Mot1 rescue: inhibitors of SUMOylation pathway: yeast Mot1-301 growth rescue | S. cerevisiae Mot1-301 growth rescue, ATP luminescence, 38.5C; percent above DMSO median, 100 means doubled | growth rescue, % at 18.8 µM | actives 1% (n = 320,000) | AID 2716;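 active = every valid replicate shows activation above 250% relative to neutral control wells; inactive = the rest, any valid replicate at or below 250%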;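 note: OY570 slx delta 5 strain wells were the positive control but not used for scaling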
AI-2 QS modul: Vibrio harveyi AI-2 quorum sensing modulation. Vibrio harveyi JMH597 AI-2 luminescence/OD600 ratio, 9 h; active compounds read low; strain lacks LuxN and CqsS sensors; 0 = neutral-control median. actives 0.4% (n = 300,000). activity change, % at 7.5 µM; in the data active = activity change below about -75%, passing the limit was not always enough; inconclusive = no clear call, values can overlap the other calls;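 note: luminescence divided by OD600 gain over 9 h not by final OD600 alone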
ALR H2O2 inh: inhibitors of human sulfhydryl oxidase ALR; P55789; purified ALR, DTT oxidation, H2O2 HRP-luminol luminescence; inhibition, % (no concentration beside the values); actives 3.8% (n = 290,000); AID 485317;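 active = mean replicate inhibition above about 79%, with every replicate also reaching it, limit read from the data; inconclusive = only one of the two criteria met; inactive = mean below limit and not every replicate reaching it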
Target sequence (P55789 whole entry, looked up): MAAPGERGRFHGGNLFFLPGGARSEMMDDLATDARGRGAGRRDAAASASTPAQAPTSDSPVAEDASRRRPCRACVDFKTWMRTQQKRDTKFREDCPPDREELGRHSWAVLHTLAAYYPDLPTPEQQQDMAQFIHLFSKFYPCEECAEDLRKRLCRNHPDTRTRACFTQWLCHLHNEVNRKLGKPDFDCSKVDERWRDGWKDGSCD
HIF activator: HIF pathway transcriptional activation | actives 0.32% (n = 300,000) | activation, % at 7.5 µM (by protocol) | U2OS HRE-luciferase reporter, luminescence; normalized: DMSO 0%, desferrioxamine 100%;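 active = mean activation of at least 10% of the iron chelator positive control signal, with at least half of replicates also reaching 10%; inconclusive = mean and replicate majority disagree about reaching 10%; inactive = mean and most replicates under 10%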
The depositor's hits bear a star; ? = inconclusive; / = no result shown. An excerpt weighted towards active compounds, which were near 4.8% of everything screened.

SMILES	SUMO Mot1 rescue	AI-2 QS modul	ALR H2O2 inh	HIF activator
Cc1c(C(=O)N2CCN(c3ccc([N+](=O)[O-])cc3)CC2)sc2ncn(CC(=O)N3CCOCC3)c(=O)c12	-5	/	33	0
Cc1cc(Cc2ccc(N)c(C)c2)ccc1N	-17	41	81*	0
COc1cccc(CNC(=O)CCS(=O)(=O)c2cccc3nonc23)c1	286*	24	-3	-1
O=C(NCCc1ccccc1)C1CCCN(S(=O)(=O)c2cnc[nH]2)C1 (stereo unspecified)	2	25	87*	/
CCN(CCCNC(=O)c1[nH]c(C)c(C(C)=O)c1C)c1ccccc1	13	13	89*	-1
O=C(CS(=O)(=O)c1ccccc1)Nc1ccc(N2CCOCC2)cc1	107	-3	70	20*
O=C(COC(=O)c1ccc2c(c1)OCCO2)NC1CCCCC1	9	/	1	/
CSc1ccc(CN2CCC(Oc3ccc(C(=O)N4CCCC4)cc3)CC2)cc1	277*	37	-1	0
Cc1ccc(CNC(=O)CS(=O)Cc2nc(-c3ccccc3C)oc2C)cc1 (stereo unspecified)	8	13	26	0
COc1cccc(-c2nc(CS(=O)(=O)CC(=O)NCCc3ccc(C)cc3)c(C)o2)c1	-16	2	-32	0
Cc1cccc(CSC2=NCCN2C(=O)C2CC2)c1	450	12	8	0
O=C(NCc1ccco1)c1ccccc1F	29	23	58	0
Cc1cc(C(=O)CSc2nc(N)cc(=O)[nH]2)ccc1F	27	13	90*	1
COc1ccc(S(=O)(=O)N2CCCCCC2)cc1NC(=O)c1ccccc1	309*	5	-11	0
C[n+]1c2n(c3ccccc31)N=C(c1ccccc1)CS2	-4	1	89*	1
CC(=O)c1ccccc1NC(=O)COC(=O)/C=C/c1ccc(C)o1	-2	4	96*	0
CN(C(=O)c1cccc(S(=O)(=O)N2CCOCC2)c1)c1c(N)n(Cc2ccccc2)c(=O)[nH]c1=O	-7	/	-2	/
CC(NC(=O)COc1ccccc1)C(c1ccccc1)N1CCN(C)CC1 (stereo unspecified)	-8	26	98*	0
O=C(CN1CCCc2ccccc21)NCc1ccc2c(c1)OCO2	10	1	-10	0
CC(C)NC(=O)CN1C(=O)c2cccc3cccc1c23	20	13	-62	1
CCOc1ccc(-c2nnc(N(CC)C(=O)C3CCC3)s2)cc1	-8	4	-5	2
OC[C@H]1O[C@H](OC[C@H]2OC(O)[C@H](O)[C@@H](O)[C@@H]2O)[C@H](O)[C@@H](O)[C@@H]1O (stereo partly specified)	6	/	-8	/
COc1ccccc1NC(=O)c1ccc(CSc2ccccc2)o1	-9	-6	0	0
N#C/C(=C\C=C\c1ccccc1[N+](=O)[O-])C(=O)NC1CCCCC1	-22	12	99*	1
O=C(CN(Cc1ccccc1)C(=O)CCl)c1cccc(Br)c1	0	/	3	/
SMILES	SUMO Mot1 rescue	AI-2 QS modul	ALR H2O2 inh	HIF activator
Cc1ccc(CN2C(=O)CC(Nc3ccc(N4CCOCC4)cc3)C2=O)cc1 (stereo unspecified)	-11	14	99*	-3
Cc1cc(OC(C)C(=O)NCC2CCC(C(=O)O)CC2)c2c(C)cc(=O)oc2c1 (stereo unspecified)	-6	10	-4	0
CCCCC(=O)OCc1c(-c2cccc(OC)c2)ncc2ccccc12	-13	/	-16	/
O=C1c2c(O)cc(O)cc2O[C@H](c2ccc(O)c(O)c2)[C@@H]1O	-5	10	99*	0
C/C(=N/NC(=O)c1ccc(-c2ccccc2)cc1)c1cc(O)cc(O)c1	12	33	99*	/
Cc1csc(NC(=O)CSc2nc3ccccc3s2)n1	5	4	97*	0
CCOC(=O)c1sc(NC(=O)CCN2CCN(CC)CC2)c(C(=O)OCC)c1C	-10	12	96*	0
Cc1ccc(S(=O)(=O)Nc2nc(C)c(C(=O)NN)s2)cc1	9	28	-6	-1
COC(=O)c1sccc1NC(=O)c1ccc(OC)cc1OC	420*	10	-2	0
COc1ccc(Nc2cc(C)nc3c(C)cccc23)cc1OC	-6	8	-2	1
COc1cc(/C=N/NC(=O)c2cccc(S(=O)(=O)N3CCCC3)c2)cc(OC)c1O	0	23	99*	0
CCCC(=O)OCCNc1cc(Sc2nccn2C)c2nonc2c1[N+](=O)[O-]	5	4	97*	0
Cc1cc(C)cc(OCC(=O)O/N=C(\N)c2ccccn2)c1	1	?	48	1
Cc1cc(C)c(CSc2nnnn2-c2ccc(C(=O)O)cc2)c(C)c1	581*	15	9	-2
Oc1ccc(NC(=S)Nc2ccccc2)cc1	78	25	99*	0
CCN(C(=O)CSc1nc2ccc(C)cc2[nH]1)C1CCS(=O)(=O)C1 (stereo unspecified)	-6	/	23	/
Cc1cccc(-c2nc(CS(=O)CC(=O)NCCc3ccc(Cl)cc3)c(C)o2)c1 (stereo unspecified)	13	14	91*	0
O=[N+]([O-])c1cc(Cl)c(Cl)c(Cl)c1Cl	24	/	-6	/
CCN(C(=O)CSc1nc(N)cc(=O)[nH]1)c1c(N)n(Cc2ccccc2)c(=O)[nH]c1=O	-5	28	0	0
CCc1nnc(NS(=O)(=O)c2ccc(NCc3ccccc3O)cc2)s1	144	22	49	0
Cn1cnc([N+](=O)[O-])c1Sc1ccc(C(C)(C)C)cc1	3	20	-2	2
COc1ccc(S(=O)(=O)N(C(=O)c2ccncc2)c2ccc(OC(=O)c3ccncc3)cc2)cc1	309*	9	27	0
C/C(=N\Nc1ccc(C(=O)O)cc1)c1ccc(Br)cc1	0	-55	98*	-3
O=C(Sc1nnc(-c2ccccc2)o1)N1c2ccccc2Sc2ccccc21	-7	24	93*	0
COc1ccc(C(=O)NNC(=O)c2ccncc2)cc1[N+](=O)[O-]	-7	15	-7	1
SMILES	SUMO Mot1 rescue	AI-2 QS modul	ALR H2O2 inh	HIF activator
CCN1CCN(CCn2c(=S)[nH]c3cc4c(cc3c2=O)OCO4)CC1	24	18	92*	0
Fc1ccc(-n2c(-c3cc(C4CC4)[nH]n3)n[nH]c2=S)cc1Cl	15	36	?	0
COCCCn1c(SCC(=O)NCc2ccco2)nc2sc3c(c2c1=O)CCC3	-9	22	94*	0
Cc1ccc(S(=O)(=O)N2CCN(C(=O)Cn3cnc4c3c(=O)n(C)c(=O)n4C)CC2)cc1C	0	/	-6	/
Fc1ccc(CNc2ccc(N3CCN(Cc4ccccc4)CC3)cc2)cc1	91	-21	89*	-3
O=[N+]([O-])c1ccc(N/N=C/c2ccccc2O)cc1	60	9	-2	?
